“And” between values parts separate entries of the source, which are not always exact repeats. Equal values may be shown once. Inconclusive results are not listed. Entries that show only a call come without a potency. The source made the active and inactive calls. The call rests on the fitted dose curve.
Assays:
[1] = biological target: Acetylcholinesterase (Homo sapiens) (UniProt P22303); test: Acetylcholinesterase (AChE) small molecule antagonists: colormetric cell-based qHTS assay (AID 1347395); conditions: SH-SY5Y cells AChE activity, colorimetric (Ellman); series mostly up to 115 µM; further: nearly all actives have a fitted effect of over 30% in size
How it was run: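 After overnight attachment at 37 C, SH-SY5Y cells get 30 min compound exposure; detection cocktail (acetylthiocholine, DTNB) then incubates 90 min at 37 C, and absorbance reflects AChE-generated thiocholine.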

[2] = biological target: Acetylcholinesterase (Homo sapiens) (UniProt P22303); test: Acetylcholinesterase (AChE) small molecule antagonists: enzyme-based qHTS assay (AID 1347397); conditions: Potency: AChE enzyme activity inhibition; outcome: AChE enzyme activity inhibition; series mostly up to 115 µM; further: nearly all actives have a fitted effect of over 55% in size
How it was run: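 Enzyme inhibition was scored from DTNB-detected thiocholine formed by recombinant human AChE acting on acetylthiocholine. The 30 min compound preincubation and 10 min substrate reaction were both run at room temperature, with DMSO as vehicle control.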

[3] = biological target: Acetylcholinesterase (Homo sapiens) (UniProt P22303); test: Acetylcholinesterase (AChE) small molecule antagonists: fluorescence cell-based qHTS assay (AID 1347398); conditions: SH-SY5Y cells; Potency: AChE activity; outcome: AChE activity; series mostly up to 115 µM; further: nearly all actives have a fitted effect of over 50% in size
How it was run: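 Endogenous acetylcholinesterase of SH-SY5Y neuroblastoma cells is measured in situ. After overnight attachment and 30 min compound exposure, cells receive acetylthiocholine and Thiolite Green; fluorescence is read after 40 min at room temperature.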

[4] = biological target: Acetylcholinesterase (Homo sapiens) (UniProt P22303); test: Acetylcholinesterase (AChE) small molecule antagonists: enzyme-based qHTS assay with human liver microsomes (AID 1347399); conditions: Potency: qHTS inhibition; outcome: qHTS inhibition; series mostly up to 115 µM; further: nearly all actives have a fitted effect of over 60% in size
How it was run: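 Recombinant human AChE (50 mU/mL in the enzyme mix) and human liver microsomes (0.25 mg/mL final) were preincubated with compound and NADPH (0.25 mg/mL final) for 30 min at 37 C. Acetylthiocholine/DTNB was then added; thiocholine was read colorimetrically after 10 min at room temperature.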
Potency means the concentration at half of the fitted maximal effect.

Chain of Acetylcholinesterase (Homo sapiens) (P22303 whole entry, looked up): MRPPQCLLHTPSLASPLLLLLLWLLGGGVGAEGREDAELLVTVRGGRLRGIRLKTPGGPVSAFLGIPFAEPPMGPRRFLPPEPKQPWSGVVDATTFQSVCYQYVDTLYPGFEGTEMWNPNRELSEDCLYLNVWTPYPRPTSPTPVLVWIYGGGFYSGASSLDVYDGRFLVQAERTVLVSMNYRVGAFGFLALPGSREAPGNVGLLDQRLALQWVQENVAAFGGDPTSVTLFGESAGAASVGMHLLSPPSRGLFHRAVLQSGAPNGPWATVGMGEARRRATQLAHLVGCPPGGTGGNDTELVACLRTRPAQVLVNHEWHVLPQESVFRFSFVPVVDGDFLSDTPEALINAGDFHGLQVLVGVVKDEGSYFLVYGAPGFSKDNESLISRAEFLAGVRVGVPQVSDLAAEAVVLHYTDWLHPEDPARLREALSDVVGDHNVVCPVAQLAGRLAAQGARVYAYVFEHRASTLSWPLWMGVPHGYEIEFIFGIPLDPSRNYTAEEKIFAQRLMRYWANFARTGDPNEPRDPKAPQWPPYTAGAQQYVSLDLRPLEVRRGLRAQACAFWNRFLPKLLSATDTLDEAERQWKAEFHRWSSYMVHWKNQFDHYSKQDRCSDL

Structure (SMILES)	Potency [1]	Potency [2]	Potency [3]	Potency [4]	outcome [1]	outcome [2]	outcome [3]	outcome [4]
O=Nc1ccc(NO)cc1	inactive	inactive	inactive	inactive	–	–	–	–
CCCCCCCCCCCCCCCC(=O)OC(C)C	inactive	inactive	inactive	inactive	–	–	–	–
CN(C)CCOC(C)(c1ccccc1)c1ccccn1 (stereo not given)	inactive	inactive	inactive	inactive	–	–	–	–
CO[Si](OC)(OC)OC	inactive	inactive	inactive	inactive	–	–	–	–
CSc1cnccn1	inactive	inactive	inactive	inactive	–	–	–	–
O=C1OCCO1	inactive	inactive	inactive	inactive	–	–	–	–
CCc1nn(C2CCCCC2)c2cc(C3(C#N)CCC(C(=O)O)CC3)ccc12 (stereo not given)	inactive	inactive	inactive	inactive	–	–	–	–
Nc1ccc(N=Nc2ccc(N)cc2)cc1	inactive	inactive	inactive	inactive	–	–	–	–
CC(C)(C)C(=O)CC(=O)C(C)(C)C	inactive	inactive	inactive	inactive	–	–	–	–
Nc1ccc2cc(S(=O)(=O)O)cc(O)c2c1N=Nc1ccccc1C(F)(F)F	inactive	inactive	inactive	inactive	–	–	–	–
C=CCOCC(O)CCl (stereo not given)	inactive	inactive	inactive	inactive	–	–	–	–
C[C@@H]1C[C@H]2O[C@@]3(O[C@@H]2C(C)(C)O)[C@H](O)[C@@]2(C)[C@@H]4CC[C@H]5C(C)(C)[C@@H](O[C@@H]6OC[C@@H](O)[C@H](O)[C@H]6O)CC[C@@]56C[C@@]46CC[C@]2(C)[C@@H]13	inactive	inactive	inactive	inactive	–	–	–	–
CCOC(=O)c1ccc(OC(=O)CCCCCN=C(N)N)cc1	–	–	–	–	inactive	inactive	inactive	inactive
CC1(C)S[C@@H]2[C@H](NC(=O)Cc3ccccc3)C(=O)N2[C@H]1C(=O)O (tested in a mixture with another compound)	inactive	inactive	inactive	inactive	–	–	–	–
C=C(C)C(=O)OCCC(C)OC(=O)C(=C)C (stereo not given)	inactive	inactive	inactive	inactive	–	–	–	–
Oc1ccc2c(c1)OCO2	inactive	inactive	inactive	inactive	–	–	–	–
CCCCCOC(=O)COc1cc(N2C(=O)C3=C(CCCC3)C2=O)c(F)cc1Cl	inactive	inactive	inactive	inactive	–	–	–	–
CCCCN1C[C@H](O)[C@@H](O)[C@H](O)[C@H]1CO	inactive	inactive	inactive	inactive	–	–	–	–
CCOC(OCC)OCC	inactive	inactive	inactive	inactive	–	–	–	–
CCOC(=O)CCC(=O)OCC	inactive	inactive	inactive	inactive	–	–	–	–
O=C1CCCC(=O)O1	inactive	inactive	inactive	inactive	–	–	–	–
O=CCc1ccccc1	inactive	inactive	inactive	inactive	–	–	–	–
O=c1[nH]c2ccc(S(=O)CCN3CCC(Cc4ccc(F)cc4)CC3)cc2o1 (stereo not given)	6.33 µM (active)	5.64 µM (active)	1.12 µM (active)	35.6 µM (active)	–	–	–	–

Structure (SMILES)	Potency [1]	Potency [2]	Potency [3]	Potency [4]	outcome [1]	outcome [2]	outcome [3]	outcome [4]
C=CC(=O)OCCCCCC	inactive	inactive	inactive	inactive	–	–	–	–
CN1CCN(CCCN2c3ccccc3Sc3ccc(Cl)cc32)CC1	inactive	inactive	inactive	inactive	–	–	–	–
S=C([S-])NCCNC(=S)[S-].S=C([S-])NCCNC(=S)[S-].[Mn+2].[Zn+2]	30.9 µM (active)	inactive	30.9 µM (active)	inactive	–	–	–	–
c1ccc(CNCCNCc2ccccc2)cc1	inactive	inactive	inactive	inactive	–	–	–	–
COC1=CC(=O)C[C@@H](C)[C@]12Oc1c(Cl)c(OC)cc(OC)c1C2=O	inactive	inactive	inactive	inactive	–	–	–	–
COc1ccc2c(c1)c(CC(=O)OC/C=C(\C)CC/C=C(\C)CCC=C(C)C)c(C)n2C(=O)c1ccc(Cl)cc1	inactive	inactive	inactive	inactive	–	–	–	–
NC(CO)(CO)CO	–	–	–	–	inactive	inactive	inactive	inactive
BrC1CCC(Br)C(Br)CCC(Br)C(Br)CCC1Br (stereo not given)	inactive	inactive	inactive	inactive	–	–	–	–
CCN(CC)CC(=O)Oc1ccc(NC(C)=O)cc1	inactive	inactive	inactive	inactive	–	–	–	–
C[C@]12CC[C@@H]3c4ccc(O)cc4CC[C@H]3[C@@H]1CC[C@@H]2O	inactive	inactive	inactive	inactive	–	–	–	–
O=C(Oc1ccccc1)c1ccc(O)cc1	inactive	inactive	inactive	inactive	–	–	–	–
CCCC(=O)O[C@]1(C(=O)CC)CC[C@H]2[C@@H]3CCC4=CC(=O)CC[C@]4(C)[C@H]3[C@@H](O)C[C@@]21C	inactive	inactive	inactive	inactive	–	–	–	–
c1ccc2sc(SN3CCOCC3)nc2c1	inactive	inactive	inactive	inactive	–	–	–	–
COc1cccc2c1C(=O)c1c(O)c3c(c(O)c1C2=O)C[C@@](O)(C(=O)CO)C[C@@H]3O[C@H]1C[C@H](N)[C@H](O)[C@H](C)O1	8.71 µM (active)	inactive	inactive	inactive	–	–	–	–
Cc1cc(O)c(C)c(C)c1O	inactive	inactive	inactive	inactive	–	–	–	–
C[Si](O[Si](C)(C)C)O[Si](C)(C)C	inactive	inactive	inactive	inactive	–	–	–	–
c1cc[nH]c1	inactive	inactive	inactive	inactive	–	–	–	–
C[C@H]1C[C@H]2[C@@H]3CCC4=CC(=O)C=C[C@]4(C)[C@@]3(F)[C@@H](O)C[C@]2(C)[C@@]1(O)C(=O)CO	inactive	inactive	inactive	inactive	–	–	–	–
CN1CCc2cccc3c2[C@H]1Cc1ccc(O)c(O)c1-3	64 µM (active)	40.4 µM (active) and 21.1 µM (active)	64 µM (active)	inactive	–	–	–	–
CCc1ccc(O)cc1	inactive	inactive	inactive	inactive	–	–	–	–
CCCN(CCC)S(=O)(=O)c1ccc(C(=O)O)cc1	inactive	inactive	inactive	inactive	–	–	–	–
CCOC(=O)O[C@H](C)OC(=O)c1ccc2c(c1)cc(C(=O)NC1CCN(C(C)C)CC1)n2Cc1cc(-c2ccc(Cl)s2)on1	inactive	inactive	41.8 µM (active)	inactive	–	–	–	–

Reference: PubChem BioAssay (Tox21)
